A short description of assay [1]: optical density shifts of acrAB sulA E. coli – strain DRC41, OD650, 48 h, E. coli filamentation inducer project, primary screen (AID 1152).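 Also: E. coli MC1000 strain DRC41 lacking acrAB efflux pump and sulA.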 The note with it: higher = more signal, called active from +8 up or from −8 down.
Assay [2] can be described thus: probe aLefty1 binding on compound microarray – biochemical, small-molecule microarray, 635/667 nm fluorescence, primary screen (AID 1153).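 Also: score merges spot fluorescence with signal-to-noise ratio from the scanned slide images.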 The note with it: higher = more signal.
The nature of assay [3]: plasmodial surface anion channel blockers, osmotic lysis – cell-based, P. falciparum Indochina, OD700, 1 h, primary screen (AID 1154). Particulars: P. falciparum Indochina infected RBC osmotic lysis, higher = more signal, called active from +8 up or from −8 down.
The nature of assay [4]: plasmodial surface anion channel blockers, osmotic lysis – cell-based, P. falciparum Indochina, OD700, 2 h, primary screen (AID 1155).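 Also: lysis reports solute entry through the parasite surface anion channel PSAC.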 Particulars: P. falciparum Indochina infected erythrocytes, higher = more signal, called active from +8 up or from −8 down.
Assay [5] can be described thus: changes in parasitized red cell lysis, either direction – P. falciparum Indochina, OD700, 3 h, PSAC antagonist project, primary screen (AID 1156). Particulars: P. falciparum-infected erythrocytes, osmotic lysis, higher = more signal, called active from +8 up or from −8 down.
The nature of assay [6]: plasmodial surface anion channel blockers, osmotic lysis – cell-based, P. falciparum Indochina, OD700, 18 h, primary screen (AID 1157). The note with it: P. falciparum Indochina infected erythrocytes, osmotic lysis OD700, 18 h; higher = more signal, called active from +8 up or from −8 down.
A short description of assay [7]: S6 kinase pathway phospho-S6 level changes – cell-based, A549, cytoblot, luminescence, serum-stimulated, primary screen (AID 1158).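 Also: serum-stimulated A549 lung adenocarcinoma cells; signal is phosphorylated S6 detected by cytoblot immunostaining with HRP secondary.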 The note with it: 5 h, higher = more signal.
In assay [8] the target is NADPH oxidase 2 (Homo sapiens) (UniProt P04839). Nature of the assay: compounds shifting NOX2 Amplex Red fluorescence – cell-based, HEK293-NOX2, PMA-stimulated, NOX inhibitor project, primary screen (AID 1159). Also: test concentration not given here. Particulars: 45 min, higher = more signal, called active from +8 up or from −8 down.
Assay [9] has as its target NADPH oxidase 4 (Homo sapiens) (UniProt Q9NPH5). Nature of the assay: compounds shifting NOX4 Amplex Red fluorescence – cell-based, HEK293-NOX4, tetracycline-induced, NOX inhibitor project, primary screen (AID 1160). The note with it: HEK293-NOX4, Amplex Red H2O2 fluorescence, 45 min; higher = more signal, called active from +8 up or from −8 down.
Assay [10] concerns the target NADPH oxidase 5 (Homo sapiens) (UniProt Q96PH1). Nature of the assay: compounds shifting NOX5 Amplex Red fluorescence – cell-based, HEK293-NOX5, NOX inhibitor project, primary screen (AID 1161). Particulars: HEK293-NOX5, ionomycin, 45 min, higher = more signal.
A short description of assay [11]: compound effects on lung adenocarcinoma cell viability – A549, calcein-AM fluorescence, 48 h, basal, profiling panel (AID 1162). Also: test concentration not given here. Particulars: higher = more signal.
Assay [12] in a line: compound effects on differentiated 3T3-L1 adipocyte viability – cell-based, 3T3-L1 adipocytes, calcein-AM fluorescence, 48 h, basal, profiling panel (AID 1163). Also: test concentration not given here. Particulars: 3T3-L1 adipocytes viability, higher = more signal.
The nature of assay [13]: compound effects on hepatocellular carcinoma cell viability – HepG2, calcein-AM fluorescence, 48 h, basal, profiling panel (AID 1164). Also: test concentration not given here. Particulars: higher = more signal.
Assay [14] in a line: compound effects on multiple myeloma cell viability – MM1S, calcein-AM fluorescence, 48 h, basal, profiling panel (AID 1165).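 Also: viability of MM1S multiple myeloma cells under basal unstimulated conditions; test concentration not given here.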 Particulars: higher = more signal.
The nature of assay [15]: calcein-AM signal in unstimulated myeloma cells – cell-based, calcein-AM fluorescence, 48 h, PK04 Diversity Set, profiling panel (AID 1166).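 Also: cells grown under basal conditions without added stimulus; test concentration not given here.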 Particulars: RPMI8226 myeloma viability, higher = more signal.
Assay [16] can be described thus: JC-1 mitochondrial signal, unstimulated HepG2 cells – cell-based, JC-1 fluorescence, 24 h, 100 nL compound, profiling panel (AID 1167). Also: test concentration not given here. The note with it: HepG2 mitochondrial potential, higher = more signal.
A short description of assay [17]: JC-1 mitochondrial signal, unstimulated adipocytes – cell-based, JC-1 fluorescence, 3T3-L1 adipocytes, 24 h, 100 nL compound, profiling panel (AID 1168). Also: test concentration not given here. Particulars: JC-1 mitochondrial fluorescence, higher = more signal, called active from +8 up or from −8 down.
Assay [18] can be described thus: JC-1 mitochondrial signal, unstimulated myeloma cells – cell-based, JC-1 fluorescence, RPMI8226, 24 h, 100 nL compound, profiling panel (AID 1169). Also: test concentration not given here. Particulars: JC-1 mitochondrial potential fluorescence, higher = more signal.
Assay [19] can be described thus: JC-1 mitochondrial signal, unstimulated MM1S myeloma – cell-based, JC-1 fluorescence, 24 h, 100 nL compound, profiling panel (AID 1170). Also: test concentration not given here. The note with it: MM1S mitochondrial potential, higher = more signal.
Assay [20] can be described thus: resazurin metabolic signal in A549 cells – cell-based, resazurin fluorescence, 24 h, PK04 Diversity Set, profiling panel (AID 1171). Also: test concentration not given here. Particulars: A549 viability, higher = more signal, called active from +8 up or from −8 down. In general terms: Resazurin is reduced to fluorescent resorufin, in cell work by metabolically active cells.

Calls of active or inactive are those of the source.

Chain of NADPH oxidase 4 (Homo sapiens) (Q9NPH5 whole entry, looked up): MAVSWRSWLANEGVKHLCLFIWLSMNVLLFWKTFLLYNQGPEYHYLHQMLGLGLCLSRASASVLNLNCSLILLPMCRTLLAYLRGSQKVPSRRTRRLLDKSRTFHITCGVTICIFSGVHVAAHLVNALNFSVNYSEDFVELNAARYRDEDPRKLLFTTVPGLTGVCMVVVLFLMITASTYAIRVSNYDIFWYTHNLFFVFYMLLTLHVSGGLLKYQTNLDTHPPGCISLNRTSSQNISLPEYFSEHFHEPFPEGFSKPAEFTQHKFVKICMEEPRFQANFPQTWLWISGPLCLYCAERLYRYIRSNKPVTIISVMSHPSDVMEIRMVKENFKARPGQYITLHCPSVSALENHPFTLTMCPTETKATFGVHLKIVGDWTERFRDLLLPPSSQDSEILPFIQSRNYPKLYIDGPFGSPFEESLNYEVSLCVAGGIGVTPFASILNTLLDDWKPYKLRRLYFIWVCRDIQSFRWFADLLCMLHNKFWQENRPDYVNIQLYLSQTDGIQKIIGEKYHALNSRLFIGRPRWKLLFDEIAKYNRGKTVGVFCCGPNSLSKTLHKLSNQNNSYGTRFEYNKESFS
Chain of NADPH oxidase 5 (Homo sapiens) (Q96PH1 whole entry, looked up): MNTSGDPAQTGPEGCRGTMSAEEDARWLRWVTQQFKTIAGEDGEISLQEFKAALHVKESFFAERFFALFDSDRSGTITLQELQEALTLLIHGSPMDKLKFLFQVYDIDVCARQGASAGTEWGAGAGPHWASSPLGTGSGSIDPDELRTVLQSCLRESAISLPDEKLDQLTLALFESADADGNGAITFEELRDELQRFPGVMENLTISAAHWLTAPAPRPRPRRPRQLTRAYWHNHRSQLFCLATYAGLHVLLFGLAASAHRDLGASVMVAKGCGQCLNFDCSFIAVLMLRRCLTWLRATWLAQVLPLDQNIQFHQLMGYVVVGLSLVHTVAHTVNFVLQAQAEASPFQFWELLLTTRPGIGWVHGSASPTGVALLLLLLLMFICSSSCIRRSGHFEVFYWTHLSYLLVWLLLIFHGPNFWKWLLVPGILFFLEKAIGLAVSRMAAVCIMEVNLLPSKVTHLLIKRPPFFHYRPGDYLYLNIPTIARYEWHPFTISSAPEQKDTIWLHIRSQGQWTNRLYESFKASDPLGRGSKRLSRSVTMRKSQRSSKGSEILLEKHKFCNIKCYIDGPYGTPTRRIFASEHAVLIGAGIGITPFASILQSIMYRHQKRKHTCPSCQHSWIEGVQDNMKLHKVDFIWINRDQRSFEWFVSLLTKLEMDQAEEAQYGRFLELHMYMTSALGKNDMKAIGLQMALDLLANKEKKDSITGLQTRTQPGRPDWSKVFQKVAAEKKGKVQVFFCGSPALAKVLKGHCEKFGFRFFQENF
Chain of NADPH oxidase 2 (Homo sapiens) (P04839 whole entry, looked up): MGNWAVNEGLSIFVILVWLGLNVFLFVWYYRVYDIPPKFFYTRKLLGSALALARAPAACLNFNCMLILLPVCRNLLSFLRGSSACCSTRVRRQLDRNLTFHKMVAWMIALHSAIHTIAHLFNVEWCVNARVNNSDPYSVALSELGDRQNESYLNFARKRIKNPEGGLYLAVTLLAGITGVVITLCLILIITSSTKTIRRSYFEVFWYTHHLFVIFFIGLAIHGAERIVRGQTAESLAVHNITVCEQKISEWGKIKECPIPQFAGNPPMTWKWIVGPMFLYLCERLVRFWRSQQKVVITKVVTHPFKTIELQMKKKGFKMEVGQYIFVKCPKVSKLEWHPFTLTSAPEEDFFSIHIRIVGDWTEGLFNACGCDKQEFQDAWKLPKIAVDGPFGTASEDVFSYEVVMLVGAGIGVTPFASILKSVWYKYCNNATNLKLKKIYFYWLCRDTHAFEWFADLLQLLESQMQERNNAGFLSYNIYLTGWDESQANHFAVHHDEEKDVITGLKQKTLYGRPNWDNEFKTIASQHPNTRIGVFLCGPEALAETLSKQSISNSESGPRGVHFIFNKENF

For the compound `CCN1C(=O)[C@H]2[C@H]3[C@H](O)[C@H](O)CC(=O)[C@@H]3CC[C@H]2C1=O`, the z-score in assay [1] was 0.0972 (inactive); in assay [3], -0.0937 (inactive); in assay [4], -0.0275 (inactive); in assay [5] it was -0.403 (inactive); in [6] it was -0.138 (inactive); in assay [7], -0.108. Also, the z-score in assay [8] was -1.19 (inactive); in [9] it was 0.1 (inactive); in assay [10], 0.0328; in [11], 0.111; in assay [12], 0.0891; in assay [13] it was 0.0082. In addition, the z-score in [14] was -0.681; in assay [15], 0.177; in assay [16] it was 0.231; in assay [17], 0.55 (inactive); in assay [18], -0.0467; in assay [19] it was -0.22. In addition, the z-score in [20] was -0.561 (inactive). For the same compound, the composite z-score in [2] is -0.149.
With `CCCNC(=O)OC[C@H]1O[C@H](CCON=C(C)CCN2CCc3nc(CC)c(CC)cc3C2)C=C[C@@H]1Oc1ccc(OC)cc1`, the z-score was -0.611 (inactive) in assay [1]; 8.46 (active) in [3]; 1.12 (inactive) in assay [4]; 1.66 (inactive) in assay [5]; 0.539 (inactive) in assay [6]; 0.58 in assay [7]. The z-score in assay [8] is -3.19 (inactive); in assay [9] it was -1.7 (inactive); in assay [10], -3.32; in assay [11] it was -0.142; in [12] it was 0.73; in assay [13], -0.304. The z-score is -2.95 in assay [14]; -3.14 in assay [15]; 4.22 in assay [16]; -1.48 (inactive) in assay [17]; -0.0505 in assay [18]; 0.598 in assay [19]. Also, the z-score in assay [20] is -0.245 (inactive). The composite z-score in assay [2] is -0.0949.
`CC(C)(C)N1C(=O)[C@H]2[C@H]3[C@H](O)[C@H](O)CC(=NOCc4ccccc4)[C@H]3CC[C@H]2C1=O`: the z-score was 0.254 (inactive) in [1]; 4.05 (inactive) in assay [3]; 0.54 (inactive) in [4]; -0.408 (inactive) in assay [5]; 0.133 (inactive) in [6]; -0.371 in [7]. The z-score in assay [8] is -0.147 (inactive); in assay [9] it was 0.991 (inactive); in assay [10] it was 0.765; in assay [11], 0.156; in assay [12], -0.503; in [13], -1.11. The z-score in assay [14] was 0.166; in assay [15], -0.946; in assay [16] it was -0.736; in assay [17], 0.536 (inactive); in assay [18] it was -0.492; in assay [19] it was 0.0361. The z-score in assay [20] was 0.727 (inactive). In assay [2], this compound had a composite z-score of 0.57.
As to `COC(=O)CC=C[C@@H](C)[C@@H](C=NO[C@H](C)c1cn([C@H](CO)Cc2ccccc2)nn1)OC`, the z-score in [1] was -0.36 (inactive); in assay [3], 0.727 (inactive); in [4], 0.0995 (inactive); in [5], -0.721 (inactive); in assay [6], 0.0239 (inactive); in assay [7], -0.505. Also, the z-score in [8] was 0.824 (inactive); in assay [9] it was 0.541 (inactive); in [10], 0.299; in assay [11], -0.0647; in [12] it was 0.304; in assay [13], -0.458. The z-score in [14] is 0.209; in assay [15], 0.0397; in [16], -0.741; in assay [17], -1.24 (inactive); in [18] it was 0.923; in assay [19], 1.74. Besides, the z-score in assay [20] was 0.556 (inactive). The composite z-score in assay [2] was -0.104.
Regarding `C[C@@H]1CC[C@H]2C(=O)O[C@@H](Cc3ccccc3)CN2[C@H]1c1ccc(Br)cc1`, the z-score in [1] is -0.28 (inactive); in assay [3], 2.26 (inactive); in assay [4], 0.935 (inactive); in assay [5], 0.277 (inactive); in assay [6], 0.563 (inactive); in assay [7] it was -0.536. For the same compound, the z-score is -0.251 (inactive) in [8]; -0.286 (inactive) in assay [9]; -0.621 in assay [10]; 0.442 in assay [11]; 0.185 in [12]; 0.828 in assay [13]. Also, the z-score in [14] is -0.591; in assay [15], -0.323; in [16], -0.225; in [17], 0.276 (inactive); in assay [18] it was 0.231; in [19], 0.697. In addition, in assay [20], the z-score is 0.539 (inactive). The compound also showed a composite z-score in assay [2] of -0.148.

These data come from PubChem BioAssay.
